# Bioassay records deposited in PubChem BioAssay by National Center for Advancing Translational Sciences (NCATS).
# This excerpt belongs to a sample that is enriched for hits.
# SARS PLP yeast – blocks SARS-CoV papain-like protease in a yeast assay; 330,000 compounds, 0.19% hits; AID 485353; Potency, µM (titrated, usually from 32.9 µM), most hits filed as activators; S. cerevisiae expressing SARS-CoV PLpro, growth rescue; calls by dose curve; further: nearly all actives have a fitted effect of over 55% in size
# AMA1-RON2 inh – disrupts binding of P. falciparum AMA1 to RON2; 360,000 compounds, 0.2% hits; Potency, µM (top dose mostly 58.2 µM), most hits filed as inhibitors; AlphaScreen AMA1-biotinylated RON2 peptide binding; further: nearly all actives have a fitted effect of over 45% in size
#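 AMA1 (3D7) with his tag at 25 nM final met compounds first, then biotinylated RON2 peptide at 25 nM; detection used donor plus acceptor beads, 10 µg/mL apiece, read by AlphaScreen after 30 min at room temperature.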
# AmpC inh detg – inhibitors of E. coli AmpC beta-lactamase with detergent; Potency, µM (doses to about 114 µM), most hits filed as inhibitors; AID 485294; AmpC hydrolysis of nitrocefin, absorbance 480 nm, 0.01% Triton; P00811; 370,000 compounds, 0.041% hits; further: nearly all actives have a fitted effect of over 25% in size
# Target sequence (P00811 whole entry, looked up): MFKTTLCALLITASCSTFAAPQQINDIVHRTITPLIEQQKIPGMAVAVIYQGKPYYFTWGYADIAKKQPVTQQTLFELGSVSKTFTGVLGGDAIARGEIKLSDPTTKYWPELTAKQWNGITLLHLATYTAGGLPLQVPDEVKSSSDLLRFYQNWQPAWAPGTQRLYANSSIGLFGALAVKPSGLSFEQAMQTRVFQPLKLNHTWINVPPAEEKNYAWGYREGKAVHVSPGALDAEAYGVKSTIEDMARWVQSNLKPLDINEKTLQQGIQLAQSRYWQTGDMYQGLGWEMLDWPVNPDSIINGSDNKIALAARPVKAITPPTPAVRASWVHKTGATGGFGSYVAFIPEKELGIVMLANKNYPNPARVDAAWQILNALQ
#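 AmpC (5.3 nM in the dispensed reagent) in 20 mM phosphate pH 7.0 with 0.01% (detergent screen) or 0.0001% Triton X-100 was preincubated with compounds for 15 min at room temperature. Nitrocefin was then added from an 800 uM solution, and hydrolysis was followed at 480 nm.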
# Cycloheximide cs – counter-screen for Shiga toxin inhibitors: cycloheximide protein synthesis inhibition. cell reporter, cycloheximide protein synthesis inhibition counterscreen. max response, %. 300,000 compounds, 12% hits. AID 2314; in the data active means max response mostly above about 13%, no sharp cut-off; inactive means mostly below about 14%; further: read at 38.3 µM for the half of the compounds with a filed dose
# AmpC inh no detg – inhibitors of E. coli AmpC beta-lactamase without detergent; Potency, µM (series often up to 57.1 µM), actives largely listed as inhibitors; AmpC nitrocefin hydrolysis, absorbance 480 nm, 0.0001% Triton; 330,000 compounds, 0.52% hits; P00811; further: nearly all actives have a fitted effect of over 20% in size
#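 20 mM phosphate pH 7.0 + 0.01% (detergent screen) or 0.0001% Triton X-100; 5.3 nM AmpC reagent; cpd preinc 15 min RT; nitrocefin (800 uM stock) to start; A480 q20 s × 4 min; Activity was normalised to no-enzyme and no-compound control wells.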
# Shiga toxin inh – inhibitors of Shiga toxin in Vero cells; 290,000 compounds, 9.2% hits; inhibition, % at 38.7 µM; Vero cells, Shiga toxin protein synthesis inhibition reporter; AID 2315; in the data active means inhibition mostly above about 28%, no sharp cut-off; inactive means mostly below about 43%
# Numbers stand for hits; – = inactive; ? = inconclusive; · = no result given; + = active, no number; [ ] = another dose, or the depositor's remark. Unless noted, the call rests on the fitted dose curve; in most records, active means well fitted curve in the direction sought with a large enough effect; inconclusive means small, poorly fitted or top-dose-only effect, or another doubt; inactive means no such curve, though single readings can be large; an effect the other way counts as inactive or inconclusive.
SMILES,SARS PLP yeast,AMA1-RON2 inh,AmpC inh detg,Cycloheximide cs,AmpC inh no detg,Shiga toxin inh
Cc1cc(C)n2nc(C(=O)Nc3nccs3)nc2n1,–,–,–,23,–,84
Cc1nc2ccccc2nc1SCC(=O)c1ccccc1,–,–,?,–,–,–
OC1CC2CCC(C1)N2CCCN1c2ccccc2Sc2ccc(Cl)cc21 (centres undefined),·,–,·,·,·,·
COc1cccc2oc3cc(C#CC4(O)CCCCC4)ccc3c(=O)c12,–,–,?,35,–,58
CC[C@H](CO)Nc1nc(Nc2cccc(Cl)c2)c2ncn(C(C)C)c2n1,–,–,–,10.0,–,–
COc1ccc(OCC(=O)Nc2ccc3c(c2)nc2n3CCSC2)cc1,–,–,?,–,–,–
CNCc1ccccc1OCC(=O)Nc1ccccc1,–,–,–,35.4,–,74.0
O=c1c2ccccc2nc2oc3ccccc3n12,–,–,–,42,–,84
CN(C(=O)c1ccc2ccccc2c1)c1ccccn1,–,–,–,30,–,–
Cc1ccc2[nH]c(-c3ccc(F)cc3F)cc(=O)c2c1,·,·,·,32,·,+
CN(C)c1ccc(NC(=O)Oc2ccccc2)cc1,–,?,–,29,–,60
CCC(=O)Nc1nc2ccc(NC(C)=O)cc2s1,–,–,?,33,–,–
CCOC(=O)Cn1c(=NC(=O)c2cc(-c3cccs3)nc3ccccc23)sc2cc(S(N)(=O)=O)ccc21,–,–,–,–,–,–
CCc1ccccc1NC(=O)N1CCCC(CCC(=O)N(C)CCc2ccccn2)C1 (centres undefined),–,–,–,–,–,–
CCOc1ccc(Nc2nc(Cc3nnc(SCC(=O)c4ccc(C)c(C)c4)o3)cs2)cc1,–,–,–,21,–,–
O=C(NCc1ccncc1)c1ccccc1Nc1ccc(SC(F)F)cc1,–,–,–,–,–,–
Nc1cc(=O)nc(SCC(=O)Nc2ccccc2)n1CCc1ccccc1,·,·,–,·,·,·
c1ccc(-c2cnnc(N3CCCCC3)n2)cc1,–,–,–,33,–,112
O=[N+]([O-])c1cccc(C=NNc2ccc3ccccc3n2)c1O,·,–,·,·,·,·
COc1ccc(-c2cc(C(=O)N3CCCCC3)c3ccccc3n2)cc1,–,–,?,·,–,·
O=C(Nc1ccccc1)c1ccc(-c2ccc([N+](=O)[O-])cc2)o1,–,–,–,31,–,69
Cc1onc(-c2ccccc2Cl)c1C(=O)Nc1nnc(-c2ccc(F)cc2)s1,–,–,–,–,–,–
COC(=O)C(Cc1c[nH]c2ccccc12)NC(=O)COc1ccc(Cl)cc1Cl (centres undefined),·,·,–,29,·,–
COc1ccc2c3c(c(=O)oc2c1)C1O[C@](c2ccsc2)(Cc2ccccc21)O3,–[6.58 µM],·,?,–,–[11.4 µM],–
CCCCn1c2ccccc2c2nnc(SCCN3CCCCC3)nc21,–,–,–,–,–,–
SMILES,SARS PLP yeast,AMA1-RON2 inh,AmpC inh detg,Cycloheximide cs,AmpC inh no detg,Shiga toxin inh
CCOC(=O)Cc1csc(N/N=C/c2ccccc2)n1,–,–,–,60.9,–,104.1
O=C(O)CCCc1nc(-c2ccc(Cl)cc2)no1,–,–,–,–,–,–
O=c1[nH]c(-c2ccco2)nc2sc3c(c12)CCCC3,–,–,–,51,–,91
NC(=O)C1CCN(c2nc(-c3ccc(Br)cc3)cs2)CC1,–,–,?,20,–,–
O=C(NCc1ccc(Cl)cc1Cl)C1CCN(S(=O)(=O)c2ccc3c(c2)OCCCO3)CC1,–,–,–,19,–,–
COc1ccc2ccccc2c1/C=N/NC(=O)c1cccc(Br)c1,–,–,?,–,–,–
O=C(Nc1ccc(-c2noc(-c3ccccc3F)n2)cc1)c1cccs1,–,–[2.32 µM],?,45.9,–,71.3
CC(NC(=O)Cc1cccs1)c1ccc2c(c1)OCO2 (centres undefined),–,–,?,–,–,–
O=C1OC(c2cccs2)=N/C1=C/c1ccc(-c2cccc(C(=O)O)c2)o1,–,–,–,26,–,–
